This is part of a sample that, as a whole, favours compounds with a hit. Of some 83,000 tested, about 20% had one in any assay.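 Testing used 96-well plates and a 48-hour single-concentration exposure. Example: -40 means 40% of the starting cells died.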 A number with no mark means an inactive call. Active and inactive are the calls of the source. The calls were made as follows: active = growth percent below 10; inactive = the rest.
test system: MDA-MB-468 breast; test: NCI-60 one-dose screen, 48 h (100 = growth as untreated, 0 = no growth, -100 = all killed); settings: 10 µM unless noted

SMILES | growth
C#CC#CC#CC#CC#CC#CC#CC#CCC1OC[C@H](COC(=O)O[C@@H](C(=O)O[C@H]2C[C@@]3(O)[C@@H](OC(=O)c4ccccc4)[C@@H]4[C@]5(OC(C)=O)CO[C@@H]5C[C@H](O)[C@@]4(C)C(=O)[C@H](OC(C)=O)C(=C2C)C3(C)C)[C@@H](NC(=O)c2ccccc2)c2ccccc2)O1 (some centres not stated) | 8.69% (active)
COc1ccccc1C(C[N+](=O)[O-])c1c(-c2ccccc2)[nH]c2cc(C)ccc12 (configuration not stated) | 44.4%
COc1ccc(/C=C/c2cc(N3CCOCC3)c3cc(F)c(F)cc3n2)cc1OC | 14.5%
CC(C)NCC(O)COc1ccc(CCOCC2CC2)cc1 (configuration not stated) | 103%
O=[N+]([O-])c1ccc(S(=O)(=O)NN=C2CCCCC2)cc1 | 115%
CCOC(=O)/C(=C\c1ccc2ccccc2c1)P(=O)(OCC)OCC | -13.1% (active)
O=C(CSc1nnc(-c2cc(-c3ccccc3)nc3ccccc23)o1)c1ccc(Br)cc1 | 103%
N#Cc1nc(-c2cccc(Br)c2)cc(-c2ccc(Nc3nc(N4CCCCC4)nc(N4CCCCC4)n3)cc2)c1N | -26.3% (active)
Cc1nn(-c2nc3ccccc3[nH]2)c2c1C(c1ccc3c(c1)OCO3)CC(=O)N2 (configuration not stated) | 47.7%
NC(=S)n1c(=O)n(-c2cccc(C(F)(F)F)c2)c(=O)c2cc(-c3ccc(F)cc3F)ccc21 | 1.23% (active)
CCCCCCCCCCCCCCCC[N+](C)(CCO)Cc1cnc[nH]1 (configuration not stated) | -16% (active)
C[C@@]1(CCC#N)[C@H]2CC[C@@H]3[C@H]4[C@H](C(=O)/C=C/c5cccnc5)CC[C@]4(C#N)CC[C@@]3(C)[C@]2(C)CC[C@H]1C(=O)/C=C/c1cccnc1 | 57.9%
